Screening results: PubChem BioAssay, several laboratories
EP2 mod = EP2 receptor modulators, cAMP readout, primary screen, cell-based, HTRF cAMP, PGE2 stimulation; 260,000 compounds, 0.83% hits; Prostaglandin E2 receptor EP2 subtype (Homo sapiens), P43116; AID 940, 2007; EP2-expressing cells, cAMP HTRF FRET, PGE2 co-stimulation; induction, % at 25 µM;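 active means compounds whose cAMP rise, as percent of the full-agonist control response, exceeds 60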;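 further: rat C6 glioma line stably carrying human EP2 under a CMV promoter; the protocol text gives 20 µM as final concentration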
EP2 antag = human EP2 receptor antagonists, primary screen, TR-FRET cAMP, C6 glioma cells; inhibition, % at 25 µM; AID 1422, 2008; Prostaglandin E2 receptor EP2 subtype (Homo sapiens), P43116; C6 glioma cells expressing human EP2; cells stimulated with saturating PGE2; 260,000 compounds, 0.52% hits;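 active means percent inhibition above 40 after rounding to a whole number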;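 further: rat C6 glioma host cells with rolipram phosphodiesterase inhibitor present; the protocol text gives 20 µM as final concentration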
HSV replic up = enhancers of HSV replication in host cells, fold increase, host cell viability; HSV replication augmentation in cells; maximum fold increase; 220,000 compounds, 0.005% hits; AID 1956, 2009; in the data active means maximum fold increase above about 1.5; tested in PC3 cells
Pf gamet viab = late stage P. falciparum gametocyte viability inhibitors, primary screen, ATP luminescence, HTS; P. falciparum stage V gametocytes, 24 h; inhibition, % at 10.9 µM; 150,000 compounds, 0.065% hits; AID 743093, 2013;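 active means inhibition above the mean plus 3 SD of compounds within the control limits, set per campaign, cut at about 38% in these data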
Furin inhibitor = human furin inhibitors, primary screen, biochemical, fluorescence intensity; purified furin, fluorogenic substrate cleavage; inhibition, % at 20 µM or 30 µM; 220,000 compounds, 0.061% hits; P09958; in the data active means inhibition above about 25%
EP2 cAMP induct = cAMP induction in EP2, EP4, beta2-AR and parental cells, confirmation, counter-screen for EP2 modulator project, cell-based, five parallel assays, C6 glioma, HEK293. shares compounds with EP2 mod. cAMP HTRF induction; plus low (about EC15) PGE2 agonist. calls only at 20 µM (by protocol). 1,300 compounds, 47% hits. AID 1080, 2008;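 active means cAMP induction above 50% in the main assay while under 30% in all four parallel counter assays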;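 further: rat C6 glioma cells stably expressing human EP2 receptor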
A number is an active result; i = inactive; nt = not tested or not shown; + = active, no number. An excerpt weighted towards active compounds, which were near 1.4% of everything screened.

SMILES | EP2 mod | EP2 antag | HSV replic up | Pf gamet viab | Furin inhibitor | EP2 cAMP induct
CSc1nc(NCc2ccco2)c2ccccc2n1 | 65.5 | i | i | nt | i | i
O=C(NC1CCCCC1)C(c1ccncc1)N(C(=O)Cc1cccs1)c1ccc(F)cc1 (centres undefined) | i | i | nt | nt | nt | nt
CC1CCCC(C)N1C(=O)c1ccccc1Nc1ccc(SC(F)F)cc1 (centres undefined) | 76 | i | i | i | i | i
CC(C)(C)n1nnnc1C(c1ccncc1)N(Cc1ccccc1)Cc1ccco1 (centres undefined) | 71 | i | i | nt | i | i
O=C(O)c1ccc(-c2ccccc2C(F)(F)F)o1 | 83 | i | i | nt | i | +
CCOC(=O)c1c(NC(=O)CSc2nnc(C)s2)sc2c1CCC(C)C2 (centres undefined) | i | i | i | i | i | i
CCOC(=O)CNC(=O)c1ccc2c(c1)OCCO2 | 69 | i | i | i | i | i
CCn1c(-c2ccccc2)c(C(=O)CCl)c2ccccc21 | 78 | i | i | i | i | +
CC(C)CCN(C(=O)Cc1ccccc1F)c1c(N)n(Cc2ccccc2)c(=O)[nH]c1=O | i | i | i | i | i | nt
COc1ccc(NC(=O)N(C2CCCCC2)C(C)c2cccnc2)c(OC)c1 (centres undefined) | i | i | i | nt | i | nt
Clc1nssc1=Nc1ccccc1 | i | i | i | nt | i | nt
CC1(C)N=C(SCC(=O)Nc2ccc(Cl)cc2Cl)C(c2ccccc2)=N1 | i | i | i | i | i | nt
CCc1c(C)[nH]c2ccc(C)cc2c1=S | i | i | nt | nt | nt | nt
CCn1c2c(c3cc(Br)ccc31)CCC/C2=N\O | i | i | i | i | i | nt
O=C(O)CSc1cc(-c2ccccc2)nc2ccccc12 | 66.9 | i | nt | nt | nt | i
Cc1cc(C)nc(NS(=O)(=O)c2ccc(NC(=S)NC(=O)c3ccc(F)cc3)cc2)n1 | i | i | nt | nt | nt | nt
COC(=O)c1c(NC(=O)CSc2nnc(-c3cccnc3)n2Cc2ccco2)sc(C)c1C | i | i | i | i | i | i
Cc1ccc(C(=O)O)cc1NC(=S)NC(=O)c1ccc(-c2ccccc2)cc1 | 74 | i | i | i | i | +
O=C(Nc1ccccc1Br)c1ccccc1-c1ccccc1 | 70 | i | i | i | i | +
Cc1ccc(CC(CC(=O)O)C(=O)NC2CCCCC2)cc1 (centres undefined) | i | i | i | i | i | nt
N#C/C(=C\c1ccc(O)c([N+](=O)[O-])c1)C(=O)NCc1ccccc1 | i | i | i | i | i | nt
O=C(COc1ccc(Br)cc1)Nc1ccc(-c2nnc(-c3ccco3)o2)cc1 | 75 | i | i | i | i | i
CCCCN1C(=O)/C(=C2\SC(N3CCCCC3)=NC2=O)c2ccccc21 | 65 | i | i | i | i | +
COc1cccc(C(=O)N2CCN(Cc3cn[nH]c3-c3ccc(F)cc3F)CC2)c1 | i | i | i | nt | i | nt
COc1ccc(C(=O)O/N=C(\C)c2ccccc2)cc1 | i | i | i | i | i | nt
c1ccc(-c2cc(N3CCOCC3)nc(-c3ccccc3)n2)cc1 | i | i | i | nt | i | nt
